The text below walks through data of PubChem BioAssay (Tox21).

SMILES strings stand for the structures. Values joined by “and” are separate entries in the source; they are usually repeats but may differ in a detail not shown here. Identical values can stand only once. Inconclusive results are not listed. Where a structure was tested more than once in an assay, its records may differ in their call. Active and inactive are the calls of the source. Unless noted, calls come from the whole dose curve; as a rule, active = well fitted curve in the direction sought with a large enough effect in the repeat runs; inconclusive = weak or mixed curves; inactive = no such curve, though single readings can be large; an effect the other way counts as inactive or inconclusive.

Assay [1] is described as follows: qHTS assay for identifying genotoxic compounds that show differential cytotoxicity against isogenic chicken DT40 cell lines with known DNA damage response pathways - wild type cell line (AID 743012). Note: nearly all actives have a fitted effect of over 60% in size. Note: potency is the fitted concentration of half-maximal effect. The essentials:
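Cells (DT40 wild type, 300/well) are treated with DMSO-dissolved compounds after a ~0.5 h pre-incubation and kept 40 h at 37 C/5% CO2. Viability is then measured by CellTiter-Glo luminescence following 30 min at room temperature.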
(In general: qHTS replaces the single test concentration by a dilution series.)

Assay [2] can be described thus: qHTS assay for identifying genotoxic compounds that show differential cytotoxicity against isogenic chicken DT40 cell lines with known DNA damage response pathways - Rev3 mutant cell line (AID 743014). Note: nearly all actives have a fitted effect of over 55% in size. Note: potency is the fitted concentration of half-maximal effect.
The nature of assay [3]: qHTS assay to identify small molecule antagonists of the androgen receptor (AR) signaling pathway - cell viability counter screen (AID 743033; note: nearly all actives have a fitted effect of over 45% in size).
Assay [4] can be described thus: qHTS assay to identify small molecule antagonists of the androgen receptor (AR) signaling pathway using the MDA cell line - cell viability counter screen (AID 743041; note: nearly all actives have a fitted effect of over 45% in size). The essentials: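 Viability counter screen run alongside the AR antagonist reporter: cells seeded 5 h before compound, R1881 added, 16 h incubation at 37C without CO2, fluorescent CellTiter-Fluor signal quantified.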

The nature of assay [5]: qHTS assay to identify small molecule antagonists of the thyroid receptor (TR) signaling pathway - cell viability counter screen (AID 743064). Note: nearly all actives have a fitted effect of over 50% in size. Note: potency is the fitted concentration of half-maximal effect. In short, it runs like this: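 Counter screen for cytotoxicity: compound plus T3 (1 nM final) on GH3.TRE-Luc cells, 23.5 h at 37 °C, then fluorescence viability readout with CellTiter-Fluor.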
Assay [6] deals with thyroid hormone receptor (rat, GH3 cells). As to the kind of experiment: qHTS assay to identify small molecule agonists of the thyroid receptor (TR) signaling pathway (AID 743066; calls by dose curve).
The nature of assay [7]: qHTS assay to identify small molecule antagonists of the estrogen receptor alpha (ER-alpha) signaling pathway - cell viability counter screen (AID 743074; calls by dose curve;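 note: HEK293 cells carrying ER-alpha-UAS-bla reporter stimulated with 17beta-estradiol; nearly all actives have a fitted effect of over 45% in size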).
Assay [8] in a line: qHTS assay to identify small molecule antagonists of the estrogen receptor alpha (ER-alpha) signaling pathway using the BG1 cell line - cell viability counter screen (AID 743081).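 Note: compound given together with 17beta-estradiol as the ER stimulus; nearly all actives have a fitted effect of over 45% in size.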
For assay [9], the target named is Aromatase (Homo sapiens) (UniProt P11511). Nature of the assay: qHTS assay to identify aromatase inhibitors (AID 743083). Note: nearly all actives have a fitted effect of over 55% in size. Note: potency is the fitted concentration of half-maximal effect.
Assay [10] is described as follows: qHTS assay for identifying genotoxic compounds that show differential cytotoxicity against isogenic chicken DT40 cell lines with known DNA damage response pathways - Rad54/Ku70 mutant cell line (AID 743015). Note: nearly all actives have a fitted effect of over 60% in size. Note: potency is the fitted concentration of half-maximal effect.
Assay [11] can be described thus: qHTS assay to identify small molecule antagonists of the thyroid receptor (TR) signaling pathway (AID 743065). Note: nearly all actives have a fitted effect of over 55% in size. Note: potency is the fitted concentration of half-maximal effect. In short, it runs like this: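 GH3.TRE-Luc rat pituitary cells carrying two TR response elements driving luciferase were plated for 4 h, given compound plus 1 nM T3 (final), and incubated 23.5 h at 37 C. ONE-Glo luminescence measured reporter inhibition; CellTiter-Fluor fluorescence tracked cytotoxicity.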

The target in assay [12] is Estrogen receptor (Homo sapiens) (UniProt P03372). Nature of the assay: qHTS assay to identify small molecule antagonists of the estrogen receptor alpha (ER-alpha) signaling pathway (AID 743069; active = well fitted curve in the direction sought with a large enough effect in the signal ratio in the repeat runs, not every such curve was filed as active; the % refers to the signal ratio). In short, it runs like this:
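Estradiol-stimulated ER-alpha-UAS-bla HEK293 cells, 18 hr compound exposure at 37C. LiveBLAzer B/G substrate, 2 hr RT, fluorescence read.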

Assay [13] has the same target. As to the kind of experiment: qHTS assay to identify small molecule agonists of the estrogen receptor alpha (ER-alpha) signaling pathway (AID 743075; calls by dose curve;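 note: HEK293 GripTite cells with ER-alpha and UAS-driven beta-lactamase reporter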).
The target is the same in assay [14]. Nature of the assay: qHTS assay to identify small molecule agonists of the estrogen receptor alpha (ER-alpha) signaling pathway using the BG1 cell line (AID 743079). Note: nearly all actives have a fitted effect of over 20% in size. Conditions: BG1Luc4E2 cells, ERE-luciferase agonist, 22 h; activation: at 70.3 µM (top of the series) unless noted.
Assay [15] is described as follows: qHTS assay to identify small molecule antagonists of the estrogen receptor alpha (ER-alpha) signaling pathway using the BG1 cell line (AID 743080; calls by dose curve;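 note: BG1 cells stimulated with 17beta-estradiol alongside compound; nearly all actives have a fitted effect of over 25% in size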). In short, it runs like this: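 After 5 days in phenol-red-free 10% charcoal-stripped FBS medium, BG1-Luc-4E2 cells were seeded, left 24 h at 37 C, co-treated with compounds and 17beta-estradiol for 21.5 h, then assayed for viability and luciferase.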

The target in assay [16] is Androgen receptor (Homo sapiens) (UniProt P10275). Nature of the assay: qHTS assay to identify small molecule agonists of the androgen receptor (AR) signaling pathway using the MDA cell line (AID 743040; note: nearly all actives have a fitted effect of over 20% in size). The following applies: MDA-kb2 AR-luc cells, MMTV luciferase, 16 h; at 70.3 µM (top of the series); stronger effect = higher value. In short, it runs like this:
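Luminescence from ONE-Glo, read after 30 min at room temperature, reflects MMTV-driven luciferase in MDA-kb2 cells (AR- and GR-responsive). Treatment lasted 16 h at 37C, 0% CO2.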

Assay [17] has the same target. As to the kind of experiment: qHTS assay to identify small molecule antagonists of the androgen receptor (AR) signaling pathway using the MDA cell line (AID 743042; note: nearly all actives have a fitted effect of over 55% in size). In short, it runs like this: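 MDA-kb2 cells (human breast carcinoma, stably carrying an MMTV-luciferase reporter responsive to AR and GR) were plated at 3,000 cells/well and preincubated 5 hr at 37C, then given compound plus R1881 agonist for 16 h. ONE-Glo luminescence was read.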
% is set by controls: 0 for no effect and ±100 for the full control effect.

Estrogen receptor (Homo sapiens), sequence (P03372 whole entry, looked up): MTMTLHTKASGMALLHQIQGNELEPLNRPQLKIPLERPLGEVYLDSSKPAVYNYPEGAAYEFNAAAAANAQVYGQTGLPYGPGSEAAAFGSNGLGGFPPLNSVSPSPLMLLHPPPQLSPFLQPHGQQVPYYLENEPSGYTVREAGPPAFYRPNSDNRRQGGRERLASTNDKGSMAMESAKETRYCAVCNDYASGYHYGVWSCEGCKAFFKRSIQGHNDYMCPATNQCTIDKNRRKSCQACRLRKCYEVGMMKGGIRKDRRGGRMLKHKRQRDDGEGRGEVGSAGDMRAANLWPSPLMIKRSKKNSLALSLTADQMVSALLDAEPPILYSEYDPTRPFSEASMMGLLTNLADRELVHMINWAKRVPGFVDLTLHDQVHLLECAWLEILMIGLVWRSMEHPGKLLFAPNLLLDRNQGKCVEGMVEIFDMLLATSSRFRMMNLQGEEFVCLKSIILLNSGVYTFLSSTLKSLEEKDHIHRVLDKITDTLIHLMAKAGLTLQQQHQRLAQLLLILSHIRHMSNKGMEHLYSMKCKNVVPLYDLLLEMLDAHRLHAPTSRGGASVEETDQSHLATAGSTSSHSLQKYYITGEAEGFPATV
Aromatase (Homo sapiens), sequence (P11511 whole entry, looked up): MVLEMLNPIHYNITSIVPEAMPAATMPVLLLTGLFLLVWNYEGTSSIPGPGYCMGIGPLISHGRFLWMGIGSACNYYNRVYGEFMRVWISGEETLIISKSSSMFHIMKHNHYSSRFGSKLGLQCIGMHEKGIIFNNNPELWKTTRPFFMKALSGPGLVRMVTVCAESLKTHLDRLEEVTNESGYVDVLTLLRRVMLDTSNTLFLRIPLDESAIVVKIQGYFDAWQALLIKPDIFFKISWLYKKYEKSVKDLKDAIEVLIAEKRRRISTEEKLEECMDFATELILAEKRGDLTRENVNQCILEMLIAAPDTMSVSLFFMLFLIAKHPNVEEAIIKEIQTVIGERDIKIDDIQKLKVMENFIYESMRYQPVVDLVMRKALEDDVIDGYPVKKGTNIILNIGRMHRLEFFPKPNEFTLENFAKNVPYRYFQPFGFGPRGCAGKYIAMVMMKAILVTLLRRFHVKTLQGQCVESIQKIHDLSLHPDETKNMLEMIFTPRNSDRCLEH
Androgen receptor (Homo sapiens), sequence (P10275 whole entry, looked up): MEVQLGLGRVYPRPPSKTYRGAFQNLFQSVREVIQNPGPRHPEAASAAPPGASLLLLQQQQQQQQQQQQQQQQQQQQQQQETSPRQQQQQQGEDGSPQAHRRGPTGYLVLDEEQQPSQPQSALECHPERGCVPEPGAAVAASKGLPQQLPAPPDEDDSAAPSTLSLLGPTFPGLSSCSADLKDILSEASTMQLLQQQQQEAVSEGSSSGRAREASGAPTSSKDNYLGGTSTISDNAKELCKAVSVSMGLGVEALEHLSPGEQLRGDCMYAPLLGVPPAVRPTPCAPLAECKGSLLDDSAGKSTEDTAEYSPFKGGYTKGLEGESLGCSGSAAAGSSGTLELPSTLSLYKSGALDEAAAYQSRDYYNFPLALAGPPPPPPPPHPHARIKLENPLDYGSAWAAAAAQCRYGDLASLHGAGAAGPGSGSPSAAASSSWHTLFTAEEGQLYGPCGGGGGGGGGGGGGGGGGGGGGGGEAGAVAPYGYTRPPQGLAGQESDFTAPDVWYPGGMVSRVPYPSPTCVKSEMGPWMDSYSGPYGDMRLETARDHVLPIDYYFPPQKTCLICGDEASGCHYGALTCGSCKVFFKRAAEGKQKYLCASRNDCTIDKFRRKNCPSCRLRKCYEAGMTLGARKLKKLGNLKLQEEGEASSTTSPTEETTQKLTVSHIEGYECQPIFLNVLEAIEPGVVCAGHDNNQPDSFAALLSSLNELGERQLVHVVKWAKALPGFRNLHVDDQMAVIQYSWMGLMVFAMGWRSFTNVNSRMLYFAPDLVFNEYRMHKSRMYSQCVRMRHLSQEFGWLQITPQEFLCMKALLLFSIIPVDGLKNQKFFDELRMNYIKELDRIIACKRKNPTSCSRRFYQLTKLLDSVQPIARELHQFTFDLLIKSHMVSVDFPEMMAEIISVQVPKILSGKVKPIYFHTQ

As for `O=S(=O)(O)C(F)(F)C(F)(F)C(F)(F)C(F)(F)C(F)(F)C(F)(F)C(F)(F)C(F)(F)F`, the Potency entry in assay [1] is “inactive and 54.5 µM (active)”; in assay [2], 61.1 µM (active) and 48.6 µM (active); in [5], 47.2 µM (active). Further, the Potency result in assay [3], in assay [4], in [6], in assay [7], in assay [8] and in assay [9] was “inactive” throughout.

With `CCCCOC(=O)COC(=O)c1ccccc1C(=O)OCCCC`, the Potency result in assay [1], in assay [2], in [10], in assay [3], in assay [5] and in assay [11] was “inactive” in each case. The Potency entry in assay [6], in assay [12], in [7], in assay [13], in assay [14] and in assay [15] was “inactive” throughout. The Potency result in assay [8] and in assay [9] was “inactive” throughout.

Turning to `COC(=O)Nc1nc2ccccc2[nH]1`, the Potency in assay [1] was 9.69 µM (active) and 8.63 µM (active); in assay [2], 6.11 µM (active) and 6.86 µM (active); in [10] it was 6.86 µM (active) and 7.7 µM (active); in [5], 12.2 µM (active); in assay [11] it was 5.45 µM (active) and 7.7 µM (active). Further, the Potency entry in [3], in assay [4], in assay [17], in assay [6], in assay [7] and in assay [8] was “inactive” throughout. Also, the Potency entry in [9] is “inactive”. The activity change in assay [16] is 0.968% (inactive) and 4.32% (inactive).

With `C[N+](C)(C)CC(=O)[O-]`, the Potency result in [1], in assay [2], in assay [10], in assay [3], in assay [5] and in [6] was “inactive” in each case. Also, the Potency entry in assay [12], in [7], in assay [13], in assay [14], in assay [15] and in [8] was “inactive” throughout. Moreover, the Potency entry in assay [9] is “inactive”.

On to `CCOS(=O)(=O)OCC`, for which the Potency entry in [1], in assay [10], in assay [3], in assay [4], in assay [5] and in [11] was “inactive” each time. The Potency entry in assay [6], in assay [12], in [7], in [13], in assay [14] and in assay [15] was “inactive” in each case. Further, the Potency result in assay [8] and in assay [9] was “inactive” throughout. For the same compound, in assay [2], the Potency result was “inactive and 54.5 µM (active)”.

For `OCCOCCO`, the Potency result in assay [1], in [2], in assay [10], in [3], in [4] and in [5] was “inactive” throughout. Also, the Potency entry in assay [11], in assay [6], in assay [12], in assay [13], in assay [14] and in [15] was “inactive” each time. For the same compound, the Potency result in [8] and in assay [9] was “inactive” in each case.

Consider `O=P(OCCCl)(OCCCl)OCCCl`, for which the Potency entry in assay [1], in [2], in assay [10], in assay [3], in [4] and in assay [5] was “inactive” in each case. In addition, the Potency entry in assay [11], in assay [6], in assay [7], in [8] and in [9] was “inactive” in each case.

Turning to `CCN(CC)C(=O)C(C)Oc1cccc2ccccc12` (stereo unspecified), the Potency in [1] was 10.9 µM (active); in assay [2], 54.9 µM (active) and 17.2 µM (active); in [10], 17.2 µM (active); in [9], 34.4 µM (active). Also, the Potency result in [4], in assay [5], in assay [6], in assay [12], in assay [7] and in assay [13] was “inactive” each time. Besides, the Potency result in assay [14] and in [8] was “inactive” each time.

Take `Brc1ccc(Br)cc1`: the Potency result in assay [1], in [2], in assay [10], in assay [3], in assay [5] and in assay [11] was “inactive” each time. The Potency result in [6], in [7], in assay [8] and in assay [9] was “inactive” each time.
